# This is part of a sample that, as a whole, favours compounds with a hit. Of some 79,000 tested, about 15% had one in any assay. A number with no mark means an inactive call. Calls of active or inactive are those of the source. Cut-off read from the data, not from the text of the source: active = growth inhibition above about 70%; inactive = the rest.
# How the values were obtained:
# [1] = NCI Yeast Anticancer Drug Screen. Data for the rad52 strain (AID 147);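 note: 0% = growth of vehicle-treated control cultures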; details: S. cerevisiae rad52 mutant growth inhibition, active compounds read high
# Outline: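 Inhibition of yeast growth, referenced to vehicle controls, was the measured output for a strain with defective DNA damage repair.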
# [2] = NCI Yeast Anticancer Drug Screen. Data for the wt1 strain (AID 149);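 note: 0% = growth of vehicle-treated wt1 cultures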; details: S. cerevisiae wt1 strain (SPY 50644) growth inhibition, active compounds read high
# Outline: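 Readout: yeast growth inhibition, normalised to vehicle controls, in the wt1 strain exposed to test compounds.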
# [3] = NCI Yeast Anticancer Drug Screen. Data for the rad50EPP+ strain (AID 151);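 note: 0% = growth of vehicle-treated control cultures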; details: S. cerevisiae rad50 mutant strain, active compounds read high
# Outline: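 Genetically defined yeast (rad50EPP+, DNA damage repair alteration) is grown with compound, and inhibition of growth is expressed relative to vehicle-treated controls.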
# [4] = NCI Yeast Anticancer Drug Screen. Data for the mgt1 strain (AID 153); details: S. cerevisiae mgt1 mutant growth inhibition, active compounds read high
# Outline: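 In the mgt1 strain, test compounds were added and growth inhibition was determined relative to vehicle-treated controls.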
# [5] = NCI Yeast Anticancer Drug Screen. Data for the rad50 strain (AID 155);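 note: 0% = growth of vehicle-only cultures of the same strain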; details: S. cerevisiae rad50 strain growth inhibition, active compounds read high
# Outline: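 Compounds were tested on a yeast strain with an engineered DNA damage repair alteration; the reported value is growth inhibition normalised to vehicle treatment.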
# [6] = NCI Yeast Anticancer Drug Screen. Data for the mec2-1 strain (AID 157); details: S. cerevisiae mec2-1 strain, active compounds read high
# Outline: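 Each compound was tested on mec2-1 yeast, a strain altered in DNA damage repair or cell cycle control. Growth inhibition is reported relative to vehicle.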
# [7] = NCI Yeast Anticancer Drug Screen. Data for the rad14 strain (AID 159);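 note: 0% = growth of vehicle-treated control cultures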; details: S. cerevisiae rad14 strain growth inhibition, active compounds read high
# Outline: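 Compound-treated yeast with a defined DNA-repair lesion; growth inhibition normalised to vehicle-treated cultures.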
# [8] = NCI Yeast Anticancer Drug Screen. Data for the sgs1 mgt1 strain (AID 161);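 note: 0% = growth of cultures given vehicle only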; details: S. cerevisiae sgs1 mgt1 strain, active compounds read high
# Outline: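 Read-out: growth inhibition vs vehicle controls. Cells: mutant yeast strain deficient in DNA damage repair.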
# [9] = NCI Yeast Anticancer Drug Screen. Data for the CLN2oe strain (AID 163);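 note: 0% = growth of vehicle-only control cultures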; details: S. cerevisiae CLN2oe strain, active compounds read high
# Outline: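 First, the altered yeast strain was treated with each compound; second, its growth was measured; finally, inhibition was derived by comparison with vehicle controls.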
# [10] = NCI Yeast Anticancer Drug Screen. Data for the cln2 rad14 strain (AID 165);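 note: 0% = growth equal to vehicle treated cultures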; details: S. cerevisiae cln2 rad14 strain, active compounds read high
# Outline: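 Test compounds were added to cln2 rad14 yeast cultures; inhibition of growth was then determined by comparison with vehicle treatment.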
# [11] = NCI Yeast Anticancer Drug Screen. Data for the bub3 strain (AID 167); details: S. cerevisiae bub3 mutant strain, active compounds read high
# Outline: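 Growth of a checkpoint-deficient yeast mutant is measured after compound exposure. Values represent inhibition relative to vehicle.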
# [12] = NCI Yeast Anticancer Drug Screen. Data for the wt2 strain (AID 169);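 note: 0% = growth of vehicle-treated yeast cultures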; details: S. cerevisiae wt2 strain growth inhibition, active compounds read high
# Outline: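 The panel's yeast strains carry defined changes in DNA repair or cell cycle genes. Each strain is grown with compound, and growth loss is scored relative to vehicle.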
# [13] = NCI Yeast Anticancer Drug Screen. Data for the mlh1 strain (AID 171);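 note: 0% = growth of vehicle-treated control cultures of the same strain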; details: S. cerevisiae mlh1 strain growth inhibition, active compounds read high
# Outline: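 Inhibition values reflect reduced yeast growth in the presence of compound, referenced to vehicle controls, using a strain chosen for its alteration in DNA repair or cell cycle control.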
# [14] = NCI Yeast Anticancer Drug Screen. Data for the sgs1 strain (AID 173);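 note: 0% = growth of vehicle-only control cultures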; details: S. cerevisiae sgs1 mutant, active compounds read high
# Outline: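 Vehicle-treated cultures served as reference for growth inhibition of a yeast strain altered in DNA damage repair or cell cycle control after compound exposure.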
# [15] = NCI Yeast Anticancer Drug Screen. Data for the rad18 strain (AID 177); details: S. cerevisiae rad18 mutant growth inhibition, active compounds read high
# Outline: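 Steps: expose repair-mutant yeast to compound; measure growth; express as inhibition relative to vehicle control.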
# [16] = NCI Yeast Anticancer Drug Screen. Data for the mlh1 rad18 strain (AID 175); details: S. cerevisiae mlh1 rad18 strain growth inhibition, active compounds read high
# Outline: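 Inhibition values reflect reduced growth of mutant yeast versus vehicle-treated controls following compound exposure; the mutations affect DNA damage repair.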
# [17] = at 5.0 µM (retest, dose inferred, filed as 0.5)
# [18] = at 50.0 µM (retest, dose inferred, filed as 5.0)
compound,measurement,setting,value
CCCCCCCCCCCCCCC(C(=O)[O-])[n+]1ccccc1 (stereo not drawn),growth inhibition,[1]; at 1.2 µM,2%
same,growth inhibition,[1]; at 3.7 µM,2%
same,growth inhibition,[1]; at 11.0 µM,2%
same,growth inhibition,[1]; at 33.0 µM,-1%
same,growth inhibition,[1]; at 100.0 µM,91% (active)
same,growth inhibition,[2]; at 1.2 µM,-1%
same,growth inhibition,[2]; at 3.7 µM,-3%
same,growth inhibition,[2]; at 11.0 µM,-4%
same,growth inhibition,[2]; at 33.0 µM,-6%
same,growth inhibition,[2]; at 100.0 µM,6%
same,growth inhibition,[3]; at 1.2 µM,0%
same,growth inhibition,[3]; at 3.7 µM,4%
same,growth inhibition,[3]; at 11.0 µM,4%
same,growth inhibition,[3]; at 33.0 µM,3%
same,growth inhibition,[3]; at 100.0 µM,39%
same,growth inhibition,[4]; at 1.2 µM,2%
same,growth inhibition,[4]; at 3.7 µM,-4%
same,growth inhibition,[4]; at 11.0 µM,2%
same,growth inhibition,[4]; at 33.0 µM,-2%
same,growth inhibition,[4]; at 100.0 µM,95% (active)
same,growth inhibition,[5]; at 1.2 µM,3%
same,growth inhibition,[5]; at 3.7 µM,9%
same,growth inhibition,[5]; [17],9%
same,growth inhibition,[5]; at 11.0 µM,3%
same,growth inhibition,[5]; at 33.0 µM,4%
same,growth inhibition,[5]; [18],20%
same,growth inhibition,[5]; at 50.0 µM,98.5% (active)
same,growth inhibition,[5]; at 100.0 µM,97% (active)
same,growth inhibition,[6]; at 1.2 µM,3%
same,growth inhibition,[6]; at 3.7 µM,1%
same,growth inhibition,[6]; [17],-2%
same,growth inhibition,[6]; at 11.0 µM,-7%
same,growth inhibition,[6]; at 33.0 µM,-2%
same,growth inhibition,[6]; [18],97% (active)
same,growth inhibition,[6]; at 50.0 µM,99% (active)
same,growth inhibition,[6]; at 100.0 µM,95% (active)
same,growth inhibition,[7]; at 1.2 µM,-2%
same,growth inhibition,[7]; at 3.7 µM,13%
same,growth inhibition,[7]; at 11.0 µM,0%
same,growth inhibition,[7]; at 33.0 µM,2%
same,growth inhibition,[7]; at 100.0 µM,90% (active)
same,growth inhibition,[8]; [17],12%
same,growth inhibition,[8]; [18],45%
same,growth inhibition,[8]; at 50.0 µM,98.8% (active)
same,growth inhibition,[9]; at 1.2 µM,3%
same,growth inhibition,[9]; at 3.7 µM,3%
same,growth inhibition,[9]; at 11.0 µM,3%
same,growth inhibition,[9]; at 33.0 µM,-2%
same,growth inhibition,[9]; at 100.0 µM,26%
same,growth inhibition,[10]; [17],8%
same,growth inhibition,[10]; [18],26%
same,growth inhibition,[10]; at 50.0 µM,95.8% (active)
same,growth inhibition,[11]; at 1.2 µM,2%
same,growth inhibition,[11]; at 3.7 µM,-27%
same,growth inhibition,[11]; [17],5%
same,growth inhibition,[11]; at 11.0 µM,0%
same,growth inhibition,[11]; at 33.0 µM,-8%
same,growth inhibition,[11]; [18],91% (active)
same,growth inhibition,[11]; at 50.0 µM,97.3% (active)
same,growth inhibition,[11]; at 100.0 µM,85% (active)
same,growth inhibition,[12]; at 1.2 µM,0%
same,growth inhibition,[12]; at 3.7 µM,0%
same,growth inhibition,[12]; at 11.0 µM,-1%
same,growth inhibition,[12]; at 33.0 µM,7%
same,growth inhibition,[12]; at 100.0 µM,83% (active)
same,growth inhibition,[13]; at 1.2 µM,0%
same,growth inhibition,[13]; at 3.7 µM,-3%
same,growth inhibition,[13]; at 11.0 µM,-12%
same,growth inhibition,[13]; at 33.0 µM,-18%
same,growth inhibition,[13]; at 100.0 µM,99% (active)
same,growth inhibition,[14]; at 1.2 µM,0%
same,growth inhibition,[14]; at 3.7 µM,-3%
same,growth inhibition,[14]; at 11.0 µM,-2%
same,growth inhibition,[14]; at 33.0 µM,13%
same,growth inhibition,[14]; at 100.0 µM,95% (active)
same,growth inhibition,[15]; at 1.2 µM,3%
same,growth inhibition,[15]; at 3.7 µM,8%
same,growth inhibition,[15]; at 11.0 µM,24%
same,growth inhibition,[15]; at 33.0 µM,81% (active)
same,growth inhibition,[15]; at 100.0 µM,97% (active)
Oc1cccc2c(Cl)ccnc12,growth inhibition,[1]; at 1.2 µM,42%
same,growth inhibition,[1]; at 3.7 µM,99% (active)
same,growth inhibition,[1]; at 11.0 µM,99% (active)
same,growth inhibition,[1]; at 33.0 µM,95% (active)
same,growth inhibition,[1]; at 100.0 µM,98% (active)
same,growth inhibition,[2]; at 1.2 µM,47%
same,growth inhibition,[2]; at 3.7 µM,98% (active)
same,growth inhibition,[2]; at 11.0 µM,38%
same,growth inhibition,[2]; at 33.0 µM,97% (active)
same,growth inhibition,[2]; at 100.0 µM,99% (active)
same,growth inhibition,[3]; at 1.2 µM,83% (active)
same,growth inhibition,[3]; at 3.7 µM,102% (active)
same,growth inhibition,[3]; at 11.0 µM,81% (active)
same,growth inhibition,[3]; at 33.0 µM,97% (active)
same,growth inhibition,[3]; at 100.0 µM,97% (active)
same,growth inhibition,[4]; at 1.2 µM,41%
same,growth inhibition,[4]; at 3.7 µM,99% (active)
same,growth inhibition,[4]; at 11.0 µM,98% (active)
same,growth inhibition,[4]; at 33.0 µM,95% (active)
same,growth inhibition,[4]; at 100.0 µM,98% (active)
same,growth inhibition,[5]; at 1.2 µM,43%
same,growth inhibition,[5]; at 3.7 µM,100% (active)
same,growth inhibition,[5]; [17],99% (active)
same,growth inhibition,[5]; at 11.0 µM,98% (active)
same,growth inhibition,[5]; at 33.0 µM,97% (active)
same,growth inhibition,[5]; [18],99% (active)
same,growth inhibition,[5]; at 50.0 µM,91.5% (active)
same,growth inhibition,[5]; at 100.0 µM,97% (active)
same,growth inhibition,[6]; at 1.2 µM,39%
same,growth inhibition,[6]; at 3.7 µM,63%
same,growth inhibition,[6]; [17],99% (active)
same,growth inhibition,[6]; at 11.0 µM,99% (active)
same,growth inhibition,[6]; at 33.0 µM,97% (active)
same,growth inhibition,[6]; [18],99% (active)
same,growth inhibition,[6]; at 50.0 µM,93.2% (active)
same,growth inhibition,[6]; at 100.0 µM,99% (active)
same,growth inhibition,[7]; at 1.2 µM,37%
same,growth inhibition,[7]; at 3.7 µM,99% (active)
same,growth inhibition,[7]; at 11.0 µM,99% (active)
same,growth inhibition,[7]; at 33.0 µM,96% (active)
same,growth inhibition,[7]; at 100.0 µM,98% (active)
same,growth inhibition,[8]; [17],-5%
same,growth inhibition,[8]; [18],99% (active)
same,growth inhibition,[8]; at 50.0 µM,93.8% (active)
same,growth inhibition,[9]; at 1.2 µM,52%
same,growth inhibition,[9]; at 3.7 µM,96% (active)
same,growth inhibition,[9]; at 11.0 µM,97% (active)
same,growth inhibition,[9]; at 33.0 µM,93% (active)
same,growth inhibition,[9]; at 100.0 µM,97% (active)
same,growth inhibition,[10]; [17],43%
same,growth inhibition,[10]; [18],99% (active)
same,growth inhibition,[10]; at 50.0 µM,91.8% (active)
same,growth inhibition,[11]; at 1.2 µM,32%
same,growth inhibition,[11]; at 3.7 µM,54%
same,growth inhibition,[11]; [17],93% (active)
same,growth inhibition,[11]; at 11.0 µM,98% (active)
same,growth inhibition,[11]; at 33.0 µM,92% (active)
same,growth inhibition,[11]; [18],100% (active)
same,growth inhibition,[11]; at 50.0 µM,92.8% (active)
same,growth inhibition,[11]; at 100.0 µM,97% (active)
same,growth inhibition,[12]; at 1.2 µM,38%
same,growth inhibition,[12]; at 3.7 µM,97% (active)
same,growth inhibition,[12]; at 11.0 µM,98% (active)
same,growth inhibition,[12]; at 33.0 µM,97% (active)
same,growth inhibition,[12]; at 100.0 µM,98% (active)
same,growth inhibition,[13]; at 1.2 µM,27%
same,growth inhibition,[13]; at 3.7 µM,99% (active)
same,growth inhibition,[13]; at 11.0 µM,98% (active)
same,growth inhibition,[13]; at 33.0 µM,97% (active)
same,growth inhibition,[13]; at 100.0 µM,99% (active)
same,growth inhibition,[14]; at 1.2 µM,36%
same,growth inhibition,[14]; at 3.7 µM,99% (active)
same,growth inhibition,[14]; at 11.0 µM,99% (active)
same,growth inhibition,[14]; at 33.0 µM,96% (active)
same,growth inhibition,[14]; at 100.0 µM,98% (active)
same,growth inhibition,[16]; [17],100% (active)
same,growth inhibition,[16]; [18],99% (active)
same,growth inhibition,[16]; at 50.0 µM,91% (active)
same,growth inhibition,[15]; at 1.2 µM,33%
same,growth inhibition,[15]; at 3.7 µM,98% (active)
same,growth inhibition,[15]; at 11.0 µM,97% (active)
same,growth inhibition,[15]; at 33.0 µM,92% (active)
same,growth inhibition,[15]; at 100.0 µM,97% (active)

# Source: PubChem BioAssay (NCI)
